Shown are actives, neighbours in structure and some others; about 2.2% of the full set was active somewhere.
Abeta rescue = A-beta toxicity reversal in yeast. Potency, µM (doses to about 46.1 µM), most hits filed as activators. 410,000 tested, 0.063% active. yeast expressing A-beta42, growth rescue, OD600, 48 h; response scale: 0% DMSO, 100% iron-clioquinol control; further: nearly all actives have a fitted effect of over 55% in size
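Growth rescue measured by 600 nm absorbance after 48 h yeast culture at 30 C with compound. Values normalized between DMSO and an equimolar ferric chloride plus clioquinol control.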
FUS suppressor = FUS proteinopathy suppression in yeast | S. cerevisiae FUS-expressing, growth rescue, OD600, 24 h | Potency, µM (series often up to 76.6 µM), actives largely listed as activators | 390,000 tested, 0.24% active;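 further: plate controls were DMSO vehicle for no effect and reference control for full effect; nearly all actives have a fitted effect of over 55% in size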
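Galactose (2%) drives FUS expression in yeast precultured in raffinose; seeding density OD 0.005. Test compounds incubated 24hr at 30C and 99% humidity before absorbance at 600 nm was measured.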
TDP-43 yeast inh = TDP-43 toxicity inhibition in yeast. TDP-43 expressing yeast growth rescue, BacTiter-Glo, 24 h. Potency, µM (titrated, usually from 46.1 µM), without a hit: top-dose growth rescue (activation), actives largely listed as activators. 410,000 tested, 1.8% active; further: % of control where 0% means no effect; nearly all actives have a fitted effect of over 50% in size
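Galactose-induced TDP-43 yeast, OD600=0.02, compound pinned; 24 hr, 30 deg C; BacTiter-Glo luminescence for growth. Inhibitors of TDP-43 toxicity read as activators.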
Mito fusion act = blocks mitochondrial division or promotes mitochondrial fusion; S. cerevisiae fusion-defective mutant growth rescue, CellTiterGlo 48 h; Potency, µM (titrated, usually from 46.1 µM), for inactives: at the highest dose growth rescue (activation), hits mostly activators; 320,000 tested, 0.23% active; further: % of control where 0% means no effect; nearly all actives have a fitted effect of over 45% in size
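Temperature-sensitive fusion-defective S. cerevisiae (e.g. fzo1-1, mgm1-5) were grown with compound in YPEG medium (3% ethanol, 3% glycerol) for 48 hours at 37C. Growth rescue was measured as viability by CellTiterGlo luminescence after 10 minutes at ambient.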
aSyn rescue = alpha-synuclein toxicity inhibition in yeast. Yeast expressing alpha-synuclein, growth rescue, BacTiter-Glo, 24 h. Potency, µM (highest dose often 46.1 µM), for inactives: at the top dose growth rescue (activation), actives largely listed as activators. 370,000 tested, 0.14% active. AID 652106; further: % of control where 0% means no effect; nearly all actives have a fitted effect of over 65% in size
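Galactose-induced alpha-syn yeast (OD600=0.02, raffinose-pregrown) + pinned cpd, 24 hr, 30 deg C; growth by BacTiter-Glo luminescence. Growth restoration scores as activation.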
Numbers without * were called inactive; i = inactive; ? = inconclusive; . = not tested or not shown; [ ] = dose if it differs, or a comment. The call rests on the fitted dose curve; in most records, active means well fitted curve in the direction sought with a large enough effect; inconclusive means small, poorly fitted or top-dose-only effect, or another doubt; inactive means no such curve, though single readings can be large; an effect the other way counts as inactive or inconclusive. Potency means the concentration at half of the fitted maximal effect.

SMILES | Abeta rescue | FUS suppressor | TDP-43 yeast inh | Mito fusion act | aSyn rescue
Cc1cc(C)nc(SCC(=O)N2CCc3ccccc32)n1 | i | i | 22% | . | -1%
CC(C)=CCC[C@H](C)C[C@@H]1CC2=C(C(=O)OC(C)(C)O2)[C@@H](c2ccc(F)cc2)O1 | i | i | 17% | . | 6%
O=C(COc1ccc2ccccc2c1)NCCn1ccc2ccccc21 | ? | ? | 22µM* | ? | ?
CCN(CCCN(C)C)c1ccc(/C=C/c2ccnc3ccccc23)cc1 | . | . | . | . | 2%
Cc1cc(NCc2ccccc2)nc(-c2ccccc2O)n1 | i | i | 11µM* | 10% | -12%
OC(c1ccccc1)(c1nc(-c2ccc3ccccc3c2)cs1)C(F)(F)F (stereo not given) | i | i | -8% | . | 17%
CC1CCN(C(=O)c2ccc(NC3=C(Cl)C(=O)N(Cc4ccccc4)C3=O)cc2)CC1 | i | i | 16% | ? | ?
N#Cc1c(-c2ccc(Cl)cc2)nc2n(c1=O)CCCS2 | i | i | 11µM* | 4% | 2%
O=C1c2ccccc2C(=O)N1CCCCCCc1ccccc1 | i | i | 24% | 28% | -3%
CC(C)CN1C(=O)C[C@]2(C(=O)N(C)c3ccc(NS(=O)(=O)C4CC4)cc32)C1c1ccccc1 (stereo not given in full) | . | i | . | . | .
Cc1nc(Br)c(Br)n1Cc1ccccc1 | i | i | 11µM* | . | 4%
O=C(c1ccncc1)N1CCN(c2cc(-c3ccccc3)nc3cc(-c4cccc(Cl)c4)nn23)CC1 | i | i | ? | . | ?
Cc1c(C(=O)N2CCCCC2)oc2ccc(Br)cc12 | i | i | ? | 13% | 13%
O=C(CCc1ccccc1)Nc1sc2c(c1C(=O)O)CCCC2 | i | i | -5% | . | -4%
COCCCNc1nc2ccccc2nc1NS(=O)(=O)c1cc(Cl)ccc1Cl | i | i | 22µM* | 32% | 5%
O=C(Oc1c(-c2ccccc2)c(=O)n2c3c(cccc13)CC2)c1cccc([N+](=O)[O-])c1 | 14µM* | i | -29%[1.82 µM] | 1% | ?
COc1cc([N+](=O)[O-])cc(/C=N/NC(=O)C(C)Nc2ccccc2C)c1O (stereo not given) | i | . | 20µM* | 1% | 2%
COc1ccc(C(=O)C[n+]2cccc3cc(Cl)ccc32)cc1 | . | . | . | . | 1%
C#CCNC(=O)C[C@H]1C(=O)N(Cc2ccc(OC)cc2)C2=CCCC[C@@]21C(=O)OCC | . | i | . | . | .
C/C(=N/OC(=O)c1ccccc1Br)c1ccc(C)cc1 | i | i | 14µM* | 10% | -18%
COc1ccc(Nc2cc(C)nc3ncnn23)cc1 | i | i | -5% | . | 4%
O=C(Nc1ccc2ccccc2c1)c1nc(S(=O)(=O)Cc2ccccc2F)ncc1Cl | . | . | . | . | -44%
COc1cc(-c2nn3c(-c4ccco4)nnc3s2)cc(OC)c1OC | . | . | . | -1% | .
COC(=O)Oc1c(Br)c(=O)oc2ccccc12 | i | i | 3.5µM* | . | 12%
O=C1C(Cc2ccccc2)Nc2ncnc(N3CCc4ccccc4C3)c2N1Cc1ccccc1 (stereo not given) | i | ? | 5% | . | 9%
SMILES | Abeta rescue | FUS suppressor | TDP-43 yeast inh | Mito fusion act | aSyn rescue
O=c1[nH][nH]c2c1[C@H](c1ccc(F)cc1)O[C@H](C1CCCCC1)C2 | i | ? | 32µM* | . | 1%
Cc1cccc(C(=O)NCC(=O)OC(C)C(=O)Nc2ccc(Cl)cn2)c1 (stereo not given) | i | i | -28% | 4% | 3%
CCOc1ccc(-c2noc(CCC(=O)O)n2)cc1 | i | i | 32µM* | 1% | 0%
COc1ccc(OC)c(NC(=O)CSC2=Nc3ccccc3C3=NC(CC(=O)NCc4ccco4)C(=O)N23)c1 (stereo not given) | i | i | 4% | . | .
CC1CC(C)CN(C(=O)c2cccc(S(=O)(=O)Nc3cc(C(F)(F)F)ccc3Cl)c2)C1 (stereo not given) | i | i | -9%[0.397 µM] | 16µM* | -14%
Cc1cc(=O)oc2cc(OCCc3ccccc3)ccc12 | i | i | 13µM* | 27% | 2%
CNC(=O)c1c(NC(=O)c2cccc(C)c2)sc2c1CCC2 | i | i | 14µM* | -7% | -8%
CCc1ccc(-n2c(=O)c3cccnc3n2CC(=O)Nc2ccccc2C(F)(F)F)cc1 | i | i | 21% | . | .

Screens from PubChem.
